EWS-Fli block: EWS/Fli-driven NR0B1 reporter inhibitors, primary screen, A673 cells, NR0B1 luciferase, luminescence, MLPCN library. 350,000 tested, 0.67% active. inhibition, % at 12.6 µM. viability-normalised;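 active = mean inhibition of at least 50% after viability correction, with every replicate also passing that limit; inconclusive = mean reaches 50% but only one of two replicates passes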;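 also: firefly luciferase signal divided by Alamar Blue viability fluorescence both relative to DMSO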
F508del corr: F508del CFTR correction, initial screen, CFBE line, single point. AID 720511, 2013. 350,000 tested, 0.36% active. activity (quench increase), % at 7.58 µM. CFBE cells, YFP halide quenching; stimulated with forskolin plus potentiator P3; % fluorescence drop versus neutral controls;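 active = mean added fluorescence quench of at least 8% versus neutral control, with both replicates also reaching 8%; inconclusive = only one of the mean or replicate conditions met; inactive = mean below 8% and not both replicates reaching 8%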;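 also: cells transiently co-express mutant CFTR-F508del with the halide-sensitive YFP; corrector assay measuring rescue of mutant channel to the surface after 24 h compound exposure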
PGC1a acetyl inh: inhibitors of PGC1a acetylation signal, primary screen, cell-based, U2OS, AlphaScreen, inhibitor mode; AID 651687, 2012; 350,000 tested, 0.17% active; inhibition, % at 15.6 µM; AlphaScreen anti-acetyl-lysine; with virally co-expressed GCN5 acetyltransferase;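 active = every replicate shows inhibition of at least 40%; inconclusive = mean inhibition at least 40% but some replicate below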;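 also: 0% = neutral control wells and 100% = positive control wells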
GSIS activator: GLuc luminescence reporter in INS-1E cells, primary screen for activators of glucose-dependent secretion of insulin; INS-1E GLuc reporter insulin secretion, 2-3 h; activation, % at 16.6 µM; 370,000 tested, 0.61% active;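 active = lowest replicate activation of at least 40%, so every replicate reaches that level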;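 also: 0% = median of neutral control wells and 100% = median of IBMX positive control wells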
Env fusion inh: inhibitors of HIV-1 Env-driven cell-cell fusion, primary screen, HeLa-JRFL effector, CEM21 target cells, luciferase; inhibition, % at 12.3 µM; 360,000 tested, 1.1% active;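 active = mean replicate inhibition score of at least 50 and every replicate individually at or above 50; inconclusive = only one of the two criteria met; inactive = mean below 50 and not all replicates reaching 50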;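 also: 0% = plate neutral controls and 100% = maraviroc near 300 nM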
PAX8 reporter: inhibitors of PAX8-driven TPO luciferase reporter, primary screen, RMG-I cells, single concentration; 360,000 tested, 1.2% active; inhibition, % at 12.6 µM; SteadyGlo, 24 h;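 active = mean replicate inhibition at least 60% with every replicate also reaching 60%; inconclusive = only one of the two criteria is met; inactive = mean below 60% and not all replicates reaching 60%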;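 also: luciferase light reporting Pax8 driven TPO promoter activity; plate controls were median of neutral control wells for no effect and mitoxantrone controls for full effect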
An asterisk follows results filed as active; ? = inconclusive; / = no result shown; [ ] = remark or other dose. Shown are actives, neighbours in structure and some others; about 2.7% of the full set was active somewhere.

SMILES	EWS-Fli block	F508del corr	PGC1a acetyl inh	GSIS activator	Env fusion inh	PAX8 reporter
CCN(CC)C(=O)c1oc2ccc(S(=O)(=O)N3CC(C)CC(C)C3)cc2c1C (stereo not given)	48.8	9.2*	/	-47.7	13.6	45.9
C[C@H](CO)N1C[C@H](C)[C@H](CN(C)Cc2ccc(C(F)(F)F)cc2)Oc2ccc(NC(=O)CCN3CCOCC3)cc2C1=O	/	2.3	2.6	0.7	7.6[16.7 µM]	-2.7
Cc1ccc(S(=O)(=O)Nc2ccc3c(c2)C(=O)N([C@@H](C)CO)C[C@H](C)[C@H](CN(C)S(=O)(=O)c2ccc(C)cc2)OCCCC[C@H](C)O3)cc1	14.6	0.5	-44.7	6.0	-13.1[16.7 µM]	58.4
COc1ccc(-c2cn(-c3ccc(C)c(C)c3)c(=S)[nH]2)cc1OC	1.3	2.5	-4.3	-19.5	7.4	-6.5
C[C@@H]1CN([C@H](C)CO)C(=O)c2cccc(NC(=O)Nc3ccccc3)c2O[C@@H]1CN(C)Cc1ccc2c(c1)OCO2	-7.2	-0.7	-5.0	3.9	/	1.0
CCOc1ccccc1CNC(c1ccccc1)c1ccccc1	11.4	0.6	/	88.0*	43.0	-0.5
CCC(=O)Nc1ccc2c(c1)C(=O)N(C)C[C@@H](OC)[C@H](C)CN(C(=O)CC)[C@@H](C)CO2	-0.7	-2.8	3.0	-3.8	59.4*[16.7 µM]	/
C[C@@H]1CN([C@H](C)CO)C(=O)c2cccc(NC(=O)NC3CCCCC3)c2O[C@H]1CN(C)S(=O)(=O)c1ccc(F)cc1	-1.0	-2.4	-5.5	10.2	/	0.1
Cc1ccc(S(=O)(=O)CCC(=O)c2ccc(O)cc2O)cc1	/	/	-1.5	/	-60.6	97.2*
C[C@@H]1CN([C@@H](C)CO)S(=O)(=O)c2ccc(-c3cccc(F)c3)cc2O[C@H]1CN(C)CC1CC1	13.5	-0.5	2.3	-3.1	?	/
COc1cccc(OC)c1C(=O)NCCc1ccccc1	7.3	-3.2	/	-7.0	2.2	1.8
N#Cc1cccc(-c2csc(C(O)(c3ccccc3)C(F)(F)F)n2)c1 (stereo not given)	57.7*	-1.9	-3.7	/	-24.6	9.2
O=S(=O)(c1ccccc1F)N1CC[C@@H]2[C@H]1c1cc(-c3ccccc3)ccc1N[C@@H]2CO	-1.4	0.1	3.0	0.6	/	-7.2
COC(=O)c1c(N)sc(C(=O)NCCc2ccccc2)c1C	83.3*	2.6	22.1	25.1	43.8	65.4*
Clc1ccc(CSc2nncn2-c2ccc3c(c2)OCCO3)cc1	49.1	10.7*	-6.6	-4.5	41.2	26.4
CCN(CC)S(=O)(=O)c1cccc(NC(=O)C(=O)c2c(-c3ccccc3)cc3ccccn23)c1	/	/	/	/	-41.1	8.5
Cc1cccc(NC(=O)CCc2ccc(N3C(N)=NC(N)=NC3(C)C)cc2)c1	?	6.3	/	-2.2	12.9	65.5*
O=[N+]([O-])c1ccc(NC(c2ccccc2)c2ccc3cccnc3c2O)cc1 (stereo not given)	12.7	2.4	4.1	/	61.8*	83.4*
CN1C/C(=C\c2ccc(N3CCOCC3)cc2)C(=O)/C(=C/c2ccc(N3CCOCC3)cc2)C1	/	/	23.4	12.4	/	/
OCCN=C1CCCc2c1[nH]c1ccc(Br)cc21	/	/	10.6	/	/	/
CCCc1nc2oc3c(NCC(C)O)ncnc3c2c2c1CCCC2 (stereo not given)	1.6	1.5	-0.6	10.6	5.1	12.7
Cc1c(Cc2ccccc2)sc(NC(=O)C(C)(C)C)c1C(N)=O	17.1	-2.5	/	46.0*	2.5	47.5
O=C(CSc1nc2ccccc2c(=O)n1Cc1ccco1)c1ccc(F)cc1	/	/	4.2	/	58.4*	/
COc1ccccc1CNC(=O)COC(=O)CSc1ccc(C)c(C)c1	-2.9	-2.0	-10.3	65.4	68.3*	8.1
COc1ccc(N(CC(=O)Nc2ccc(OC)cc2OC)S(=O)(=O)c2ccccc2)cc1	19.4	0.0	-17.3	-3.1	4.2	34.2
SMILES	EWS-Fli block	F508del corr	PGC1a acetyl inh	GSIS activator	Env fusion inh	PAX8 reporter
COc1ccc(/C=C2/S/C(=N/S(=O)(=O)Cc3ccccc3)NC2=O)cc1OC	6.4	3.4	2.9	78.8*	-13.5	-65.9
COc1ccc(CN(C)C[C@H]2OCCCC[C@@H](C)Oc3ccc(NS(=O)(=O)c4cn(C)cn4)cc3C(=O)N([C@H](C)CO)C[C@H]2C)cc1	-1.1	-1.2	-2.5	3.5	-4.1[16.7 µM]	-5.0
C[C@H]1CN([C@@H](C)CO)C(=O)c2cc(NC(=O)Nc3ccc(C(F)(F)F)cc3)ccc2O[C@@H]1CN(C)C	0.3	-0.8	-0.1	10.7	/	11.7
COc1ccc2c3c(n(C)c2c1)[C@@H](CO)N(C(=O)c1ccc(F)cc1)CC31CCN(CC2CCOCC2)CC1	0.7	2.5	/	5.5	-7.0[16.7 µM]	/
C=CCN1C(=S)CC(c2ccccc2)=Nc2ccccc21	14.2	1.1	/	-2.3	91.6*	24.2
O=C(C[C@@H]1C[C@H]2c3cc(NC(=O)NC4CCCCC4)ccc3O[C@H]2[C@@H](CO)O1)NCc1ccncc1	2.1	-1.9	-2.0	2.0	61.5*[16.7 µM]	-1.0
COc1ccc(N2CCN(C(=O)C3CCC(Cn4c(=S)[nH]c5ccccc5c4=O)CC3)CC2)cc1 (stereo not given)	/	/	/	-42.4	73.8*	/
COc1ccccc1CNS(=O)(=O)c1cc(-c2cc(C)no2)ccc1C(C)C	3.3	3.1	-5.2	46.5*	-5.5	17.1
C[C@@H]1CCCCO[C@@H](CN(C)Cc2ccc(C(F)(F)F)cc2)[C@@H](C)CN([C@@H](C)CO)C(=O)c2cc(NS(=O)(=O)c3ccc(Cl)cc3)ccc2O1	-9.0	2.5	-19.4	4.9	7.4[16.7 µM]	91.3*
CCS(=O)(=O)N1CCC2(CC1)CN(S(=O)(=O)c1ccccc1)[C@H](CO)c1c2c2ccc(OC)cc2n1C	1.5	1.7	-4.9	-11.4	/	/
CS(=O)(=O)c1ccc(C(=O)N2CCN(Cc3ccccc3)CC2)cc1	1.4	-2.3	1.0	15.5	6.1	11.6
NC(=O)[C@@H]1[C@H]2C(=O)O[C@H](c3ccccc3)[C@H](c3ccccc3)N2[C@H](c2ccc(O)cc2)[C@@]12C(=O)Nc1ccc(C#CC3=CCCCC3)cc12	-11.2	-1.5	4.8	/	1.8[16.7 µM]	-8.1
CCCC(=O)OCCNc1cc(Sc2nc3ccccc3[nH]2)c2nonc2c1[N+](=O)[O-]	/	/	20.5	75.6*	-31.5	85.6*

High-throughput results deposited in PubChem by Broad Institute.
